We go through 5 molecules from PubChem BioAssay (EPA / NIEHS).

Molecules are shown by their SMILES. Results filed as inconclusive are left out. The source made the active and inactive calls. The calls were made as follows, unless noted: active = hit-call score of the fitted dose curve at least 0.9, where 1 is the maximum; inactive = score below 0.9.

The target of test [1] is Paired box protein Pax-6 (Homo sapiens) (UniProt P26367). The test can be described thus: ATG_Pax6_CIS: Attagene CIS-FACTORIAL HepG2 Assay for human Paired Box 6 (PAX6) (AID 2282956). The settings on record: HepG2 CIS-FACTORIAL PAX6 reporter transcription, RNA readout; actives raise or lower the signal. Put shortly:
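Transient MRTU transfection of HepG2 → compound exposure 24 h → TriZol RNA, oligo(dT) RT → PCR, 6-FAM primer extension, HpaI cut → capillary electrophoresis; activity fitted both directions against DMSO.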

The nature of test [2]: ATG_PXRE_CIS: Attagene CIS-FACTORIAL HepG2 Assay for human Pregnane X Receptor Element (PXRE) (AID 2282957). The note with it: HepG2 Attagene CIS-FACTORIAL PXRE reporter, mRNA; actives raise or lower the signal. In short, it runs like this:
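Transiently transfected HepG2 cells were dosed and incubated for 24 h. RNA was then isolated, DNase-treated, reverse-transcribed and reporter sequences amplified. Labeled, HpaI-digested fragments were quantified by capillary electrophoresis against DMSO.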

Test [3] is described as follows: ATG_PPRE_CIS: Attagene CIS-FACTORIAL HepG2 Assay for human Peroxisome Proliferator-activated Response Element (PPRE) (AID 2282958). The settings on record: HepG2 PPRE cis-element reporter, Attagene transcription factor profiling; actives raise or lower the signal. In short, it runs like this:
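Read-out: fluorescent reporter mRNA fragments resolved by capillary electrophoresis after RT-PCR. HepG2 cells carried transiently transfected PPRE-driven cis reporter constructs and were dosed for 24 h; gain or loss of signal fitted relative to DMSO.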

A short description of test [4]: ATG_RORE_CIS: Attagene CIS-FACTORIAL HepG2 Assay for human RAR-related Orphan Receptor Element (RORE) (AID 2282959). The settings on record: HepG2 Attagene cis-factorial RORE reporter, mRNA; actives raise or lower the signal. Put shortly:
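Readout: fluorescent reporter mRNA by RT-PCR plus capillary electrophoresis, 24 h after dosing transfected HepG2 cells. Endogenous transcription factor activity on a cis promoter element is measured. Gain or loss of signal fitted against DMSO.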

A short description of test [5]: ATG_Sox_CIS: Attagene CIS-FACTORIAL HepG2 Assay for human SRY-box transcription factor (SOX) (AID 2282960). The settings on record: HepG2 Attagene cis-factorial SOX reporter, mRNA; actives raise or lower the signal. Put shortly: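 Read-out: fluorescent RT-PCR products of SOX1-linked reporter transcripts resolved by capillary electrophoresis, fitted bidirectionally against DMSO. Transiently transfected HepG2 cells, 24 h after chemical exposure, endogenous transcription factor activity.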

Test [6] concerns the target Transcription factor Sp1 (Homo sapiens) (UniProt P08047). The test can be described thus: ATG_Sp1_CIS: Attagene CIS-FACTORIAL HepG2 Assay for human Specificity Protein 1 (Sp1) (AID 2282961). The note with it: HepG2 Sp1 cis-reporter transcription, actives raise or lower the signal. In short, it runs like this: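 Read-out: fluorescence of 6-FAM-labeled, HpaI-digested RT-PCR products separated by capillary electrophoresis. HepG2 cells carried transfected cis-element reporter units and were exposed to chemicals for 24 h; gain or loss of signal fitted relative to DMSO.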

A short description of test [7]: ATG_SREBP_CIS: Attagene CIS-FACTORIAL HepG2 Assay for human Sterol Regulatory Element Binding (SREBP) (AID 2282962). The note with it: HepG2 Attagene cis-factorial SREBP reporter, mRNA; actives raise or lower the signal. In short, it runs like this: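 Transfected HepG2 (cis-regulated reporter library, endogenous TFs) → compound 24 h → total RNA → oligo(dT) RT → reporter-specific PCR → FAM primer extension, HpaI cut → CE fluorescence. Fit bidirectional vs DMSO.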

For test [8], the target named is Signal transducer and activator of transcription 3 (Homo sapiens) (UniProt P40763). The test can be described thus: ATG_STAT3_CIS: Attagene CIS-FACTORIAL HepG2 Assay for human Signal Transducer and Activator of Transcription 3 (STAT3) (AID 2282963). The settings on record: HepG2, Attagene cis-factorial STAT3 reporter transcription; actives raise or lower the signal. In short, it runs like this:
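After a 24 h compound incubation, total RNA from MRTU-transfected HepG2 cells was converted to cDNA and reporter sequences PCR-amplified, labelled and profiled by capillary electrophoresis. Gain and loss of signal were referenced to DMSO.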

Test [9] can be described thus: ATG_TA_CIS: Attagene CIS-FACTORIAL HepG2 Assay for human TA Basal Promoter (AID 2282964). The note with it: HepG2 Attagene CIS-factorial TA basal promoter reporter; actives raise or lower the signal. Put shortly: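 Fluorescence from labelled RT-PCR reporter fragments, separated by capillary electrophoresis, gives the signal. Cells: HepG2 transiently carrying multiple reporter units, 24 h chemical dosing. Gain or loss relative to DMSO.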

A short description of test [10]: ATG_TAL_CIS: Attagene CIS-FACTORIAL HepG2 Assay for human TAL Basal Promoter (AID 2282966).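 Also: background control endpoint measuring basal TAL promoter reporter mRNA not a specific factor.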 The settings on record: HepG2 Attagene cis-factorial TAL promoter reporter; actives raise or lower the signal. In short, it runs like this: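 Readout: reporter mRNA, fluorescence by CE. System: HepG2, transient multi-reporter transfection, endogenous TF activity. Exposure: 24 h. Analysis: bidirectional, DMSO-normalized; background control.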

A short description of test [11]: ATG_TGFb_CIS: Attagene CIS-FACTORIAL HepG2 Assay for human Transforming Growth Factor (TGF) (AID 2282967). The note with it: HepG2 Attagene CIS TGFb reporter, mRNA transcription; actives raise or lower the signal. Put shortly:
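Bidirectional fitting relative to DMSO gave the endpoint. Underlying data: reporter mRNA from HepG2 cells carrying transiently transfected cis-regulated reporter constructs, harvested 24 h after dosing and analyzed by RT-PCR and capillary electrophoresis.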

The target in test [12] is Nuclear receptor subfamily 1 group I member 3 (Homo sapiens) (UniProt Q14994). The test can be described thus: ATG_CAR_TRANS: Attagene TRANS-FACTORIAL HepG2 Assay for human Constitutive Androstane Receptor (CAR) (AID 2282969; active = hit-call score of the fitted dose curve at least 0.9, where 1 is the maximum;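 also: activators raise reporter mRNA above DMSO so AC50 marks induction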). The settings on record: HepG2 Attagene TRANS-FACTORIAL CAR reporter. In short, it runs like this: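 Readout is reporter mRNA induction, quantified by fluorescent primer extension and capillary electrophoresis after RT-PCR. Cells were HepG2 transiently carrying chimeric NR-Gal4 constructs with GAL4-UAS reporters, treated for 24 h; activity scored upward from DMSO.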

Test [13] addresses Estrogen receptor (Homo sapiens) (UniProt P03372). The test can be described thus: ATG_ERa_TRANS: Attagene TRANS-FACTORIAL HepG2 Assay for human Estrogen Receptor alpha (ERa) (AID 2282970; active = hit-call score of the fitted dose curve at least 0.9, where 1 is the maximum). The settings on record: HepG2 Attagene TRANS ERa GAL4 reporter, mRNA. In short, it runs like this:
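Transactivation via ERa-Gal4 chimera in HepG2; 24 hour incubation; reporter mRNA detected by fluorescence RT-PCR and capillary electrophoresis.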

Test [14] addresses Steroid hormone receptor ERR1 (Homo sapiens) (UniProt P11474). As to the kind of experiment: ATG_ERRa_TRANS: Attagene TRANS-FACTORIAL HepG2 Assay for human Estrogen-Related Receptor alpha (ERRa) (AID 2282971; active = hit-call score of the fitted dose curve at least 0.9, where 1 is the maximum). The note with it: HepG2 Attagene TRANS reporter, ERRa transactivation. In short, it runs like this:
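HepG2 cells were transiently transfected with multiple GAL4-UAS reporter units, then dosed with compound for 24 h. Total RNA was reverse-transcribed, reporter cDNA PCR-amplified and fluorescently labelled, and fragments resolved by capillary electrophoresis; induction was compared with DMSO.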

Test [15] can be described thus: ATG_M_19_TRANS: Attagene TRANS-FACTORIAL HepG2 Assay for M19 Transcription Factor (Internal Marker) (AID 2282974; active = hit-call score of the fitted dose curve at least 0.9, where 1 is the maximum). The settings on record: HepG2 Attagene TRANS-FACTORIAL M19 internal marker reporter. Put shortly:
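24 h chemical exposure of transiently transfected HepG2 (MRTU library). RNA → oligo(dT) RT → PCR → 6-FAM labelling → HpaI cut → CE fluorescence. Positive-direction fit vs DMSO baseline; background internal-marker readout.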

A short description of test [16]: ATG_VDRE_CIS: Attagene CIS-FACTORIAL HepG2 Assay for human Vitamin D Receptor Element (VDRE) (AID 2282968). The note with it: HepG2 VDRE cis-reporter transcription, actives raise or lower the signal. In short, it runs like this:
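In transiently transfected HepG2 liver cells, gain or loss of reporter mRNA after 24 h exposure is scored relative to DMSO, using fluorescence detection by capillary electrophoresis of RT-PCR products.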

Test [17] deals with X-box-binding protein 1 (Homo sapiens) (UniProt P17861). As to the kind of experiment: ATG_Xbp1_CIS: Attagene CIS-FACTORIAL HepG2 Assay for human X-box Binding Protein 1 (XBP1) (AID 2282972). The settings on record: HepG2 XBP1 cis-element reporter, Attagene multiplex; actives raise or lower the signal. Put shortly:
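HepG2, transient MRTU transfection (cis-promoter driven), 24 h compound exposure. Total RNA → oligo(dT) RT → PCR → 6-FAM labeling → HpaI cut → CE. Bidirectional fit vs DMSO.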

A short description of test [18]: ATG_GAL4_TRANS: Attagene TRANS-FACTORIAL HepG2 Assay for GAL4 (Internal Marker) (AID 2282976; active = hit-call score of the fitted dose curve at least 0.9, where 1 is the maximum). The note with it: HepG2 Attagene TRANS GAL4 internal marker reporter. Put shortly:
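Fluorescence from capillary electrophoresis of labelled RT-PCR products quantifies reporter mRNA induction after 24 h dosing of HepG2 cells carrying transfected GAL4-UAS reporter transcription units. Vehicle DMSO serves as baseline.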

The target in test [19] is Estrogen-related receptor gamma (Homo sapiens) (UniProt P62508). The test can be described thus: ATG_ERRg_TRANS: Attagene TRANS-FACTORIAL HepG2 Assay for human Estrogen-Related Receptor gamma (ERRg) (AID 2282977; active = hit-call score of the fitted dose curve at least 0.9, where 1 is the maximum;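 also: hits increase reporter signal over DMSO so potencies reflect activators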). The settings on record: HepG2 Attagene TRANS reporter, ERRg transactivation. Put shortly: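 HepG2 cells transiently transfected with multiplexed GAL4-UAS reporter units and chimeric NR-Gal4 constructs were exposed to test chemicals for 24 h. Reporter mRNA was measured by RT-PCR, 6-FAM primer extension, HpaI digestion and capillary electrophoresis; gain-of-signal versus DMSO.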

Test [20] can be described thus: ATG_TCF_b_cat_CIS: Attagene CIS-FACTORIAL HepG2 Assay for human T-Cell-Factor with beta-catenin (TCF/b-cat) (AID 2282965). The note with it: HepG2 TCF/beta-catenin cis-reporter transcription, actives raise or lower the signal. Put shortly: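 Measured: reporter mRNA in HepG2 transiently transfected with cis-promoter reporter units, 24 h after chemical addition. Fitting was bidirectional, DMSO as negative control.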

Chain of Estrogen receptor (Homo sapiens) (P03372 whole entry, looked up, the tested form may be a part): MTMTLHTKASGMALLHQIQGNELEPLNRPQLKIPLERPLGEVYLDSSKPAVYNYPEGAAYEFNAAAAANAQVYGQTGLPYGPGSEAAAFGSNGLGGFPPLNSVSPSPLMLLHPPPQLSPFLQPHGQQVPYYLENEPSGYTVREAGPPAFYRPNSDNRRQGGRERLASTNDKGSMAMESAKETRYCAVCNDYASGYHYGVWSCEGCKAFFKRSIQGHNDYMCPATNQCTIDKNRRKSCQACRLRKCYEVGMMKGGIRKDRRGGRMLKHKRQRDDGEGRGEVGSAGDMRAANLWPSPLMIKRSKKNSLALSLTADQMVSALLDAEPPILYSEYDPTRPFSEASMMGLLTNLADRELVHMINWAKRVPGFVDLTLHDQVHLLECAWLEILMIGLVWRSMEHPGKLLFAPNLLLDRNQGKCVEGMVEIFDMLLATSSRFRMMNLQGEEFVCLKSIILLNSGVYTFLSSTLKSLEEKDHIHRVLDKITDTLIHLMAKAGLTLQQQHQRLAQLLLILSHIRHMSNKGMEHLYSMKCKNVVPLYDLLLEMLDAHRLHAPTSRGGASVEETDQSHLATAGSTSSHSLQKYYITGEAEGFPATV
Chain of Paired box protein Pax-6 (Homo sapiens) (P26367 whole entry, looked up): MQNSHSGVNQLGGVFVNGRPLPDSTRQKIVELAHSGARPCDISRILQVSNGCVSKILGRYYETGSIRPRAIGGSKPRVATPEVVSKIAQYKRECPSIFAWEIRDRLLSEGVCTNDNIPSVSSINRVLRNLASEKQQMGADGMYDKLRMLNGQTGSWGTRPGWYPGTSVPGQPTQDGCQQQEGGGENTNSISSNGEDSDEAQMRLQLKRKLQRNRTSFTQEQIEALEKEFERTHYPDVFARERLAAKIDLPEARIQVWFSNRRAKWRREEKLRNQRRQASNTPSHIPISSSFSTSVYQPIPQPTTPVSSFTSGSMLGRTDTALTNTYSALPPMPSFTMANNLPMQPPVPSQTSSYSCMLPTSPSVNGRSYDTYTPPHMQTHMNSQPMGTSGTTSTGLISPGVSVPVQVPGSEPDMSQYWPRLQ
Chain of Signal transducer and activator of transcription 3 (Homo sapiens) (P40763 whole entry, looked up): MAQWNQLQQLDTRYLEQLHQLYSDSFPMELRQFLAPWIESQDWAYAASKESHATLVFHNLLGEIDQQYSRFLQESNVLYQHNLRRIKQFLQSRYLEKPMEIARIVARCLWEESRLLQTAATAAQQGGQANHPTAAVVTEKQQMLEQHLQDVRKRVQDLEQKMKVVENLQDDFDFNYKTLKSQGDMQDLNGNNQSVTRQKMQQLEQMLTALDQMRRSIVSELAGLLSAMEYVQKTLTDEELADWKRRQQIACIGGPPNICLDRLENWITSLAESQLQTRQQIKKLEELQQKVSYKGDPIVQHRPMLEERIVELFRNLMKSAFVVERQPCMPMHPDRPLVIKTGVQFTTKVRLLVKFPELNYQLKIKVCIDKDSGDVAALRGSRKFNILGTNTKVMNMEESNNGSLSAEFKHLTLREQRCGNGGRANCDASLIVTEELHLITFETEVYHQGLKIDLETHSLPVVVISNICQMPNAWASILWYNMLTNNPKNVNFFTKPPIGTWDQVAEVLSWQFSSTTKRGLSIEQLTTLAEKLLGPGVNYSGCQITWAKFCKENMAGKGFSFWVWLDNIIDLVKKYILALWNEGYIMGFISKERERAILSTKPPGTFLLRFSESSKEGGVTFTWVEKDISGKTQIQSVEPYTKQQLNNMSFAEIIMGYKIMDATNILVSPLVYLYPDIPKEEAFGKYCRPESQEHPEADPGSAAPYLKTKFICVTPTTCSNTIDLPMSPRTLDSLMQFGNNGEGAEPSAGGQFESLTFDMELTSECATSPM
Chain of X-box-binding protein 1 (Homo sapiens) (P17861 whole entry, looked up): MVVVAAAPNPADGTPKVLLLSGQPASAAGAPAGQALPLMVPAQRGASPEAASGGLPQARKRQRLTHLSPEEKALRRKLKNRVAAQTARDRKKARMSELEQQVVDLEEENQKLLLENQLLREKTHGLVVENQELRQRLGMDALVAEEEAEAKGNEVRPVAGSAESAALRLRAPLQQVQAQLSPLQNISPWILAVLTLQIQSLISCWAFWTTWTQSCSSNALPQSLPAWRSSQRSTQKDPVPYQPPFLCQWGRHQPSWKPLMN
Chain of Steroid hormone receptor ERR1 (Homo sapiens) (P11474 whole entry, looked up, the tested form may be a part): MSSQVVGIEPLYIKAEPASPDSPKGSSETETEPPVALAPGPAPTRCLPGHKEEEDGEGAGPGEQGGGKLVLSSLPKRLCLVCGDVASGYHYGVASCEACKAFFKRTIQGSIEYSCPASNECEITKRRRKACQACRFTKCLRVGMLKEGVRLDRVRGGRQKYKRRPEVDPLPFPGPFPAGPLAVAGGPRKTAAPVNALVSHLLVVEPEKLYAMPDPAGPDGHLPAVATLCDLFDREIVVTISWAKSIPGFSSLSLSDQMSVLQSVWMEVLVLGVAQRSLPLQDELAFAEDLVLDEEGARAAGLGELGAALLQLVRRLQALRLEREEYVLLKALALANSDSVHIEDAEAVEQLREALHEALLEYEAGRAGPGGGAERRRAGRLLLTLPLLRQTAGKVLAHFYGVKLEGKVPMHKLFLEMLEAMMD
Chain of Estrogen-related receptor gamma (Homo sapiens) (P62508 whole entry, looked up, the tested form may be a part): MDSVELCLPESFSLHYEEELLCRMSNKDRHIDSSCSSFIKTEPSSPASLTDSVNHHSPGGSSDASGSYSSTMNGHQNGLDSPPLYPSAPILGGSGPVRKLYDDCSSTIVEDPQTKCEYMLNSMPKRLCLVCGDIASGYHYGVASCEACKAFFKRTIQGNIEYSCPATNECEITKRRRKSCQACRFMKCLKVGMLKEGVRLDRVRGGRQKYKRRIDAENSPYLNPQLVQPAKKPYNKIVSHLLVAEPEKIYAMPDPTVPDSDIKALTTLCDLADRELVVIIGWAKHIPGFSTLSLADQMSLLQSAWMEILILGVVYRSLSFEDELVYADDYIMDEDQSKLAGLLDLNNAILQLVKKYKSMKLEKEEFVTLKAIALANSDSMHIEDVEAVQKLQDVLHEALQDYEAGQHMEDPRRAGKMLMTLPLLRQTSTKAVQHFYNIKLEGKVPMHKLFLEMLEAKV
Chain of Transcription factor Sp1 (Homo sapiens) (P08047 whole entry, looked up): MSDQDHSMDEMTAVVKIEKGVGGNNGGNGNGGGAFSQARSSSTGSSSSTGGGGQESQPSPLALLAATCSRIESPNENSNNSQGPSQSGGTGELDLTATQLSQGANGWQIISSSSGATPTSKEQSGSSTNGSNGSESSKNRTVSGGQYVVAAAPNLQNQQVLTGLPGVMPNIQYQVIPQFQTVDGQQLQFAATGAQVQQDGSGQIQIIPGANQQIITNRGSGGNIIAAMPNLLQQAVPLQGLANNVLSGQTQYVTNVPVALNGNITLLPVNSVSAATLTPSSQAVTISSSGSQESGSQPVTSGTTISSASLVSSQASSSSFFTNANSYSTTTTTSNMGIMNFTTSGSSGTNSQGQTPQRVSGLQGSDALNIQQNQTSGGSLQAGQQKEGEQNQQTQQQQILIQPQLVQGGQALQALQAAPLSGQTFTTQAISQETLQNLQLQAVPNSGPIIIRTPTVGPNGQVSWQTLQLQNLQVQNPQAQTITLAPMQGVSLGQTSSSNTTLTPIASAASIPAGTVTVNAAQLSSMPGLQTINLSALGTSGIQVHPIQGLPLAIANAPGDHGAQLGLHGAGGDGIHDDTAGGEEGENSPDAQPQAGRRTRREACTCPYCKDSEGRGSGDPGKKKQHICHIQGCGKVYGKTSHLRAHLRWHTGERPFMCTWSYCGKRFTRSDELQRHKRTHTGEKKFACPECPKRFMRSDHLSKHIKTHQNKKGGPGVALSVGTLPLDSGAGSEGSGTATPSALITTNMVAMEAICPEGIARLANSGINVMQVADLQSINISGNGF
Chain of Nuclear receptor subfamily 1 group I member 3 (Homo sapiens) (Q14994 whole entry, looked up, the tested form may be a part): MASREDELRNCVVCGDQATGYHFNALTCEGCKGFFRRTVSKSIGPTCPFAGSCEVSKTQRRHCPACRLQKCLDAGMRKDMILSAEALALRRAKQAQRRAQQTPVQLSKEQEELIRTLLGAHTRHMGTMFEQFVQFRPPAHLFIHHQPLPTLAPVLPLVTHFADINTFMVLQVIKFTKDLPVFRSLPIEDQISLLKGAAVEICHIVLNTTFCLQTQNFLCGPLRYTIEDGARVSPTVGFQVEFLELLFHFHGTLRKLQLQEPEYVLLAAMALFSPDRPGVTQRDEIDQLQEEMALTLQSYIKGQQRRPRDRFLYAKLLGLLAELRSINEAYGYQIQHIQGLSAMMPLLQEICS

As to `Cc1c(C)c([N+](=O)[O-])c(C(C)(C)C)c([N+](=O)[O-])c1C`, the call in test [1], in test [3], in test [4], in test [5], in test [6] and in test [7] was inactive. Besides, the result in test [8], in test [9], in test [10], in test [11], in test [12] and in test [13] was inactive. Besides, the outcome in test [14] and in [15] was inactive. In test [2], the AC50 was 1.93 µM (active).
As to `CCCCCCCCCCc1ccccc1`, the outcome in test [1], in [2], in test [3], in [4], in test [5] and in test [6] was inactive. The result in test [7], in test [8], in test [9], in [10], in test [11] and in test [16] was inactive. Besides, the molecule was classed as inactive in test [13], in [14], in test [17], in [18] and in test [19].
With `COC(=O)c1ccc2cc(C(=O)OC)ccc2c1`, the molecule was classed as inactive in test [1], in test [2], in test [3], in test [4], in test [5] and in test [6]. The result in test [7], in [8], in [9], in test [20], in test [11] and in test [13] was inactive. The call in test [14] and in test [19] was inactive.
As to `O=C(O)Cc1c(Cl)ccc(Cl)c1Cl`, the result in test [1], in test [2], in test [3], in test [4], in [5] and in test [6] was inactive. In addition, the outcome in test [7], in test [9], in test [20], in test [11], in test [17] and in test [15] was inactive.
As for `c1ccc2c(c1)ccc1ncccc12`, the molecule was called inactive in [1], in test [3], in [4], in test [5], in test [6] and in test [7]. Besides, the call in test [8], in test [9], in [20], in test [11], in [13] and in [14] was inactive. The call in [17], in test [15], in test [18] and in test [19] was inactive. Further, in test [2], the AC50 was 25.3 µM (active).

For orientation: AC50 means the midpoint of the concentration-response curve, whichever way the signal moves.
